The list shows a part of the results. How many sequences the whole screen found active is unknown.
Target: furin, P09958
Assay: furin cleavage Z-score vs untreated control; higher = more cleavage, active = 3.5 or more, inactive = 1 or less, 8 variable residues between constant flanks
Experimental: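 Multiplexed peptide-cDNA fusion cleavage assay. 8-mer variable peptides flanked by constant Cys-Ala (N-term) and Ala-Gly-Asn-Ala-Ser-Ala-Ser-Ala (C-term) and conjugated to a cDNA oligonucleotide were bead-immobilised via the N-terminus. They were treated with purified furin at a 1:10 enzyme:substrate ratio in 50 mM HEPES pH 7.5, 1 mM CaCl2, 100 mM NaCl for 7.5, 15 or 30 min. Released cDNA was counted by next-generation sequencing, and log counts versus no-furin controls were lowess-adjusted and converted to robust Z-scores.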

furin, P09958, sequence (P09958 whole entry): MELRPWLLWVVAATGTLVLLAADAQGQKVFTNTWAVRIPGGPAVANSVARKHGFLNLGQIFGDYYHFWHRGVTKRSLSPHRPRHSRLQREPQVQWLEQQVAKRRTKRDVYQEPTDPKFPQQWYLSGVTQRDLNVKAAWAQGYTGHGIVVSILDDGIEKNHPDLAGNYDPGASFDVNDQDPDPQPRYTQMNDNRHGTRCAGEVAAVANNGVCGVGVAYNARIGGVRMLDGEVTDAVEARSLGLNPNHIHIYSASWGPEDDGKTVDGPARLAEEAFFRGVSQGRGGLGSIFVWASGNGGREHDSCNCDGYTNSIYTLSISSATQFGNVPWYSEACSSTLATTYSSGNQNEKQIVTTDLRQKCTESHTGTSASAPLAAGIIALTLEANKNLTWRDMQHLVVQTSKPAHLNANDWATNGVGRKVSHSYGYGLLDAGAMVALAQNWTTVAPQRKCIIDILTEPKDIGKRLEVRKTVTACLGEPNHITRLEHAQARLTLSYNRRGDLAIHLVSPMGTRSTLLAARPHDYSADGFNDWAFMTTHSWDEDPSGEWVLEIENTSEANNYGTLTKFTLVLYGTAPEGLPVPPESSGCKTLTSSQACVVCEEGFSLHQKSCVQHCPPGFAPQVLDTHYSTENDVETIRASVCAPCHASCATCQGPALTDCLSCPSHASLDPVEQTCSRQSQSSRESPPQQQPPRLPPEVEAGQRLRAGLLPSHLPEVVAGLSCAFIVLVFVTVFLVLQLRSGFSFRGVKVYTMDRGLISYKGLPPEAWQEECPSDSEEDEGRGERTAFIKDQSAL

Sequence | furin cleavage Z-score (7.5 min) | furin cleavage Z-score (15 min) | furin cleavage Z-score (30 min)
CAYVGGPLTNAGNASASA [HC1501] | -0.238 (inactive) | -0.463 (inactive) | -0.523 (inactive)
CAQRVEFLVQAGNASASA [HC1470] | -0.81 (inactive) | 1.84 | 0.832 (inactive)
CAARGSPPSVAGNASASA [HC1256] | 0.929 (inactive) | -0.707 (inactive) | 1.93
CAETITLPQDAGNASASA [HC897] | -1.02 (inactive) | 0.648 (inactive) | -1.05 (inactive)
CAHVVTSTWVAGNASASA [HC2155] | -1.33 (inactive) | 0.00684 (inactive) | -0.368 (inactive)
CASTACSAHLAGNASASA [HC2503] | 0.199 (inactive) | 1.42 | -0.356 (inactive)
CARMAWDMMMAGNASASA [HC319] | -0.311 (inactive) | -0.626 (inactive) | -0.966 (inactive)
CATLPALSTGAGNASASA [HC501] | -1.14 (inactive) | 0.758 (inactive) | -0.483 (inactive)
CALKVPYFVRAGNASASA [HC614] | -0.584 (inactive) | 0.223 (inactive) | 0.218 (inactive)
CADRSRTPRGAGNASASA [FS-759] | 3.99 (active) | 4.25 (active) | 4.12 (active)
CAGAARLPRGAGNASASA [FS-777] | 0.571 (inactive) | 1.37 | 2.25
CAGASRSPRGAGNASASA [FS-237] | 3.32 | 4.49 (active) | 5.42 (active)
CAGWLLSPRGAGNASASA [HC208] | 0.27 (inactive) | -1.63 (inactive) | 0.774 (inactive)
CAPERRDVCWAGNASASA [FS-1677] | -0.617 (inactive) | -1.12 (inactive) | 0.841 (inactive)
CASRCGSGPWAGNASASA [HC458] | -0.489 (inactive) | -1.8 (inactive) | -0.818 (inactive)
CAERRRQAGAAGNASASA [FS-1879] | -0.934 (inactive) | -0.697 (inactive) | -1.89 (inactive)
CALRRRLRKQAGNASASA [FS-362] | 4.47 (active) | 6.23 (active) | 5.78 (active)
CATWHRLRKGAGNASASA [FS-1427] | -1.13 (inactive) | -0.138 (inactive) | -1.3 (inactive)
CAWLKRQKRNAGNASASA [FS-318] | 12.5 (active) | 12.8 (active) | 10.3 (active)
CAFPDRVKRNAGNASASA [FS-770] | 3.16 | 3.37 | 3.96 (active)
CACGKRFKKNAGNASASA [FS-219] | 1.2 | -0.0472 (inactive) | 1.28
CALRRRQKRQAGNASASA [FS-1234] | 11.3 (active) | 12.6 (active) | 9.62 (active)

Sequence | furin cleavage Z-score (7.5 min) | furin cleavage Z-score (15 min) | furin cleavage Z-score (30 min)
CAFDQGWGPIAGNASASA [HC393] | -0.624 (inactive) | -1.32 (inactive) | -0.893 (inactive)
CATTPCSGSGAGNASASA [HC1936] | -2.04 (inactive) | 2.2 | -0.763 (inactive)
CASTPCSGHLAGNASASA [HC2536] | -0.918 (inactive) | -1.44 (inactive) | -0.11 (inactive)
CATDNRSRKRAGNASASA [FS-1658] | -0.57 (inactive) | 0.304 (inactive) | -1.94 (inactive)
CAEVCTSTWVAGNASASA [HC2200] | -1.07 (inactive) | -0.375 (inactive) | 0.694 (inactive)
CAAVEVDGAGAGNASASA [CS7] | 0.521 (inactive) | 0.0281 (inactive) | -2.24 (inactive)
CASLKRDVSLAGNASASA [FS-2473] | -0.763 (inactive) | 0.0335 (inactive) | 1.41
CASLKRQKRQAGNASASA [FS-502] | 11.6 (active) | 12.1 (active) | 8.85 (active)
CAENPCHRPSAGNASASA [HC2341] | -0.397 (inactive) | 1.48 | 0.0102 (inactive)
CASDGRGKRHAGNASASA [FS-1277] | 6.1 (active) | 6.45 (active) | 6.27 (active)
CANLLRVFRQAGNASASA [FS-468] | 0.426 (inactive) | -0.885 (inactive) | 0.089 (inactive)
CALLRIPQAIAGNASASA [HC329] | -0.657 (inactive) | -1.81 (inactive) | -0.194 (inactive)
CASSNVSVAHAGNASASA [HC1554] | -2.36 (inactive) | -0.374 (inactive) | -0.657 (inactive)
CAKQGVSKRHAGNASASA [FS-261] | 2.25 | 2.44 | 3.51 (active)
CALLRRPFRQAGNASASA [FS-1361] | 2.8 | 1.06 | 3.65 (active)
CALYRLGAVQAGNASASA [HC973] | 0.321 (inactive) | -0.642 (inactive) | 0.286 (inactive)
CAVQIVSTAAAGNASASA [HC690] | 0.498 (inactive) | -1.18 (inactive) | -0.374 (inactive)
CAEVIKGGRHAGNASASA [HC852] | -2.02 (inactive) | -1.42 (inactive) | -1.4 (inactive)
CALLRRGKRHAGNASASA [FS-51] | 11 (active) | 10.8 (active) | 8.35 (active)
CADCEVVTSTAGNASASA [HC2300] | 0.556 (inactive) | 0.654 (inactive) | -0.729 (inactive)
CAQVCCSMSYAGNASASA [HC2002] | -0.191 (inactive) | -0.875 (inactive) | 0.558 (inactive)
